# High-throughput results deposited in PubChem by National Center for Advancing Translational Sciences (NCATS).
# TGFb inhibitor: inhibitors of TGF-b signaling; Potency, µM (series often up to 46.1 µM), inactives show at the highest dose activity, negative = inhibition, usual class: inhibitors; HepG2 CAGA-GFP TGF-b/SMAD3 reporter, GFP fluorescence, 18 h; TGF-beta stimulated, 500 pg/mL final; actives 1.2% (n = 410,000); note: % is set by controls: 0 for no effect and ±100 for the full control effect; nearly all actives have a fitted effect of over 65% in size
#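 GFP signal (ex488/em500-530) from TGF-beta-stimulated HEPG2 CAGA-GFP cells, 500 pg/mL final, 18 h at 37 degrees C in DMEM plus 1% FBS, normalized to unstimulated and DMSO-stimulated controls.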
# KB-V1 cytotox: kills drug-selected multidrug resistant KB-V1 cells; KB-V1 MDR cells viability, CellTiter-Glo, 72 h; Potency, µM (doses to about 46.1 µM), usual class: cytotoxic; actives 3.4% (n = 400,000); AID 1347076; note: % is set by controls: 0 for no effect and ±100 for the full control effect; nearly all actives have a fitted effect of over 60% in size
#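 In this primary screen, KB-V1 cells overexpressing P-gp are incubated with library compounds (lowest to highest concentration) for 72 h at 37 degrees C before a luminescent ATP viability read.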
# ATXN2 expr inh: ATXN2 expression inhibition; HEK-293 ATXN2-luciferase reporter, luminescence, 24 h; Potency, µM (top dose mostly 57 µM), without a hit: top-dose activity change, negative = inhibition, hits mostly inhibitors; actives 0.72% (n = 360,000); AID 1745845; note: % is set by controls: 0 for no effect and ±100 for the full control effect; nearly all actives have a fitted effect of over 55% in size
#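 qHTS (up to 57 uM final) was run with 24 h compound exposure of reporter cells at 37 °C. Each well was multiplexed: SteadyGlo luminescence measured ATXN2-luciferase expression after a fluorogenic Gly-Phe-AFC viability readout (25 uM final).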
# KB-3-1 cytotox: kills parental KB-3-1 adenocarcinoma cells | AID 1347075 | actives 1.4% (n = 400,000) | KB-3-1 viability, CellTiter-Glo ATP luminescence, 72 h | Potency, µM (series often up to 46.1 µM), hits mostly cytotoxic; note: % is set by controls: 0 for no effect and ±100 for the full control effect; nearly all actives have a fitted effect of over 60% in size
#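 Luminescent ATP read-out (CellTiter-Glo) measures survival of drug-naive KB-3-1 cells after 72 h compound exposure at 37 °C. Titration series was screened from lowest to highest concentration, with DMSO vehicle plates as background controls.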
# HepG2 tox: HepG2 cytotoxicity, counter-screen for TGF-b inhibitors; HepG2 CAGA-GFP viability, ATP luminescence, 18 h; Potency, µM (series often up to 46.1 µM), for inactives: at the top dose activity change, negative = cytotoxicity, hits mostly cytotoxic; actives 0.76% (n = 410,000)
#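 CellTiter-Glo luminescence gave cytotoxicity after 18 hours at 37 degrees C. The cells were HepG2 CAGA-GFP in 1% FBS DMEM, stimulated with 500 pg/mL TGF-beta after compound addition. %Activity was normalised to no-cell wells (complete cell-killing) and DMSO (no toxicity), and curves were fitted and classified.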
# S2 tox: cell viability loss in ATXN counter-screen | S2 cells (HEK-293 line with an ATXN2-luciferase reporter) viability, CellTiter-Fluor protease fluorescence, 24 h | Potency, µM (doses to about 56.7 µM), most hits filed as cytotoxic | actives 0.49% (n = 400,000) | AID 651635; note: nearly all actives have a fitted effect of over 40% in size
# The depositor's hits bear a star; i = inactive; u = inconclusive; x = not tested or not shown; ! = not confirmed by another sample. Hits are enriched below; roughly 5.9% of the tested compounds scored in any of these assays. Calls come from the whole dose curve; as a rule, active = well fitted curve in the direction sought with a large enough effect; inconclusive = small, poorly fitted or top-dose-only effect, or another doubt; inactive = no such curve, though single readings can be large; an effect the other way counts as inactive or inconclusive. Potency is the fitted concentration of half-maximal effect.
SMILES,TGFb inhibitor,KB-V1 cytotox,ATXN2 expr inh,KB-3-1 cytotox,HepG2 tox,S2 tox
Cc1ccc(-c2noc(C3CCCN(C(=O)c4ccccc4Br)C3)n2)cc1 (stereo not given),-33%,18µM*,x,u,-16%,i
Nc1nc2ccccc2n1C(=O)CCc1ccccc1,3%,i,1%,18µM*,-22%,i
Cc1ccc(-c2nnc(CSc3nnc(COc4cccc5ccccc45)n3-c3ccccc3)o2)cc1,13µM*,2.1µM*,u,u,27%,u
CN(Cc1ccco1)C(=O)c1cc(NC(=O)C2CCC2)c2c(c1)nc(-c1ccncc1)n2C,x,x,x,x,x,i
COc1ccc2c(c1)-c1nc(-n3ncc(C(=O)N(C)C(C)c4ccon4)c3C3CC3)ncc1CC2 (stereo not given),x,x,x,x,x,i
O=C(CNC(=O)c1cccc(S(=O)(=O)N2CCc3ccccc32)c1)Nc1ccc(F)c(F)c1F,0%,u,45%,i,-23%,u
COc1ccc(Cc2nnc(NC(=O)Nc3ccccc3OC)s2)cc1,0%,i,-15%,u,-1%,i
C=CCc1cccc(C=NNC(=O)CN2CCN(Cc3ccccc3)CC2)c1O,x,x,19µM*,x,x,x
O=C(c1cc2c(s1)CCCCC2)N1CCN(c2ncccn2)CC1,4%,16µM*,0%,i,-12%,i
CC1CCc2cc(F)ccc2N1C(=O)CSc1nnc2c(n1)[nH]c1ccccc12 (stereo not given),u,16µM*,-10%,i,-48%,i
O=C(Nc1ccc2c(c1)OCCO2)C1CCN(S(=O)(=O)c2ccc3c(c2)OCCO3)CC1,-4%,15µM*,14%,i,-13%,i
COc1ccccc1C1CCN(C(=O)c2ccc(C(C)(C)C)cc2)CC1,13µM*,i,17%,i,-58%,i
Cc1sc2ncnc(SCC(=O)NC3CC3)c2c1C,3%,21µM*,10%,i,29%,i
Cc1ccc(CNc2ccc3nnc(-c4ccccc4)n3n2)cc1,6%,i,6%,i,-2%,i
N#Cc1ccccc1CN1C(=O)c2ccccc2Sc2ccc(C(=O)OCc3ccco3)cc21,-8%,u,-13%,i,-9%,i
COc1ccc(S(=O)(=O)Nc2cc(SCC(=O)O)c(O)c3ccccc23)cc1,11µM*,u,x,u,-107%,u
CCc1ccc(C(=O)C(C)OC(=O)Cn2[nH]c(=O)c3ccccc3c2=O)cc1 (stereo not given),6%,i,1%,i,-1%,i
COc1cc(/C=C(\C#N)c2nc3ccccc3[nH]2)cc(Br)c1OCc1ccc(F)cc1,6%,i,-11%,i,-28%,i
COc1ccccc1NS(=O)(=O)c1cc(NC(=O)Nc2ccc(Cl)cc2Cl)ccc1N1CCCCC1,u,10µM*,6%,u,-15%,u
CC(NC(=O)c1ccco1)c1nnc2n1CCN(Cc1cccc(Cl)c1)CC2 (stereo not given),x,x,x,x,x,i
Cc1cc(F)ccc1S(=O)(=O)Nc1ccc2oc3c(c2c1)CC(C)CC3 (stereo not given),u,u,u,i,-98%,32µM*
Cc1ccc(Sc2c(C)nn(C(C)(C)C)c2OC(=O)CC(C)C)cc1,-13%,i,-14%,i,-8%,i
COc1ccc(OC)c(C(=O)c2ccc(C(=O)c3cc(OC)ccc3OC)cc2)c1,-13%,i,u,i,-24%,i
COC(=O)C1CCCCN1Cc1ccc2c(c1)CN(Cc1cnn(-c3ccccc3)c1)CCO2 (stereo not given),x,x,x,x,x,i
O=C(Nc1ccn(-c2ccccc2)n1)c1ccc(Cl)cc1,-9%,18µM*,17%,i,-14%,i
SMILES,TGFb inhibitor,KB-V1 cytotox,ATXN2 expr inh,KB-3-1 cytotox,HepG2 tox,S2 tox
O=C1[C@H](Cc2ccccc2)NCC=CC[C@H](c2ccc(Cl)cc2)N1Cc1ccccc1,18µM*,u,u,i,-39%,u
Cc1cc(C)n(-c2nc3ccccc3nc2Nc2cccc(C)c2C)n1,30%,i,38%,i,-10%,i
Cn1c(=NC(=O)C2=NNC(=O)CC2)sc2ccccc21,0%,1.5µM*,13%,3.3µM*,7%,i
Cc1ccc(C)c(S(=O)(=O)N2CCCCC2CCNC(=O)C(=O)NCc2ccncc2)c1 (stereo not given),-29%,2.3µM*,-16%,u,7%,u
COc1ccc2nc(N(CCN(C)C)C(=O)c3ccc(C(=O)c4ccccc4)cc3)sc2c1,-2%,i,3%,i,0%,i
CC1(C)CC(=O)C=C(c2ccc(Oc3ccccc3)cc2)C1=O,-11%,i,11%,i,-32%,u
O=C(NC[C@H](O)CO)c1ccncc1Nc1ccc(I)cc1F,x,x,2%,x,x,x
Cc1cc(C)nc(N2CCC(C(=O)NCCc3ccc(F)cc3)CC2)n1,-7%,13µM*,-8%,i,-8%,i
COc1ccc(/C=C2/Sc3ccc(C(=O)NCCN4CCCCCC4)cc3NC2=O)cc1,25µM*,u,x,i,13µM*,28µM*
CC(C)(C)c1ccc(-c2nc(-c3ccncc3)no2)cc1,16µM*,16µM*,7%,u,10µM*,i
COc1cccc(-c2nc3cc(SC)ccc3cc2CN(C(=O)c2sccc2C)C2CC2)c1,x,x,x,x,x,i
COc1cc(-c2nc3ccc4ccccc4c3c3c2CCC3)cc(OC)c1O,11µM*,u,u,u,-98%,u
Cc1ccc(OCCOC(=O)c2cc(S(=O)(=O)N3CCCCC3)ccc2N2CCOCC2)cc1,u,2.9µM*,-33%,4.6µM*,-24%,u
O=C1CCSC2(C(=O)N(Cc3ccc(F)cc3)c3ccccc32)N1c1ccc(Cl)cc1 (stereo not given),u,i,x,i,-58%,x
O=C(Nc1cccc([N+](=O)[O-])c1)NN1CCCCCC1,u,i,u,i,-22%,i
COc1ccc(N2C(=O)CC(Sc3ncn[nH]3)C2=O)c(OC)c1 (stereo not given),u,i,22µM*,i,-4%,x
COc1cc(OC)c2c(-c3cccc(-c4cccc(C)c4)c3)cc(=O)oc2c1,u,i,-19%,i,-24%,i
